A selection: hits, their analogues and other compounds. The true share with any hit is near 3.7%.
Anthrax LF inh2: blocks Bacillus anthracis lethal factor protease; P15917; multiplex microsphere protease cleavage assay, LF; hit rate 0.12% among 360,000; inhibition, % at 10 µM; note: plate controls were buffer without enzyme for full effect and enzyme alone for no effect
Autofluor counter: counter-screen for toxin protease inhibitors: compound fluorescence | compound autofluorescence counterscreen, microsphere flow cytometry; stronger effect = higher value | fluorescence intensity (no concentration beside the values) | AID 624483 | hit rate 3.1% among 360,000; in the data active = fluorescence intensity above about 16000; inconclusive = no clear call, values can overlap the other calls
MazEF act: MazEF (E. coli) toxin RNase activation. hit rate 0.32% among 350,000. FAM/BHQ RNA-DNA oligo cleavage fluorescence, 5 h. AID 504720. activation, % at 20 µM; in the data active = activation above about 50%
Target sequence (P0AE70 whole entry, looked up): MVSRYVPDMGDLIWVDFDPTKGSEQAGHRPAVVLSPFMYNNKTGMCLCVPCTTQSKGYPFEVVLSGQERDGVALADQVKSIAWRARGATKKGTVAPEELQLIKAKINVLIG
BoNT-A LC inh2: BoNT A light chain protease inhibition; multiplex microsphere protease substrate cleavage, flow cytometry; inhibition, % at 10 µM; hit rate 0.17% among 360,000; note: plate controls were buffer without enzyme for full effect and enzyme alone for no effect
BoNT-F LC inh: BoNT F light chain protease inhibition. hit rate 0.22% among 360,000. Multiplex microsphere protease cleavage assay, flow cytometry. inhibition, % at 10 µM. AID 588497; in the data active = inhibition above about 35%, passing the limit was not always enough; inconclusive = no clear call, values can overlap the other calls; note: plate controls were buffer without enzyme for full effect and enzyme alone for no effect
Numbers without * were called inactive; ? = inconclusive; · = no result shown. Cut-off read from the data, not from the text of the source, unless noted: active = inhibition above about 30%; inconclusive = no clear call, values can overlap the other calls; inactive = below that.

SMILES | Anthrax LF inh2 | Autofluor counter | MazEF act | BoNT-A LC inh2 | BoNT-F LC inh
Cc1nc2ccccc2cc1C(=O)N/N=C/c1cccs1 | 1 | 2060 | 12 | 3 | 38*
Cc1ccc(-c2nnc(SCC(=O)Nc3ccc(S(=O)(=O)N4CCCCCC4)cc3)o2)cc1 | 1 | 9547 | 4 | 1 | 11
O=C(c1ccco1)n1nc(-c2ccc(Cl)cc2)nc1NCc1ccco1 | 2 | 5262 | 5 | 0 | 6
COc1ccc(-c2nc(-n3c(C)c(C(C)=O)c(C(C)=O)c3C)sc2C)cc1OC | -2 | 5892 | 7 | -1 | -4
Nc1ncnc2c1ncn2[C@@H]1O[C@H](C(=O)N[C@H](CO)Cc2ccc(O)cc2)[C@@H](O)[C@H]1O | 2 | 5540 | · | -1 | -4
CN(Cc1ccccc1)C(=O)C1(C)CCN1C(=O)Cc1ccc(Cl)cc1Cl (stereo not drawn) | 2 | 2933 | · | 0 | -2
NC(=O)C1CCCN(C(=O)c2ccc(NC(=O)c3cccs3)cc2)C1 (stereo not drawn) | 0 | 3880 | 3 | -1 | 2
Clc1ccc(CNCCC2=CCCCC2)cc1 | -2 | 17461* | 2 | ? | -16
CS(=O)(=O)NC1CCN(Cc2ccccc2)CC1 | 1 | 22396* | 1 | ? | -5
CCNC(=O)C1(C)CCCN(C(=O)c2cc(C)nn2C(C)(C)C)C1 (stereo not drawn) | -1 | 3567 | · | 0 | 6
CCS(=O)(=O)N1N=C(c2cccc(NS(C)(=O)=O)c2)CC1c1ccc(C)cc1 (stereo not drawn) | 17 | 21472* | 67* | 26 | -1
COc1ccc(NC(=S)NNC(=O)OC(C)(C)C)cc1OC | -3 | 24133* | -1 | ? | -4
OC[C@@H]1CN(CCNc2ccccc2)C[C@H](n2cnc3c(NCc4ccncc4)ncnc32)O1 | -2 | 2937 | · | 0 | -7
CCCCN(CC)Cc1ccc(CNC(=O)Nc2ccc(OCC)cc2)o1 | -1 | 20423* | 3 | 1 | 1
COc1cc(SC)ccc1C(=O)NCc1ccc(C)cc1 | -2 | 19956* | -9 | 2 | 3
c1csc(CNc2nc(Oc3ccncc3)c3sccc3n2)c1 | -5 | 3477 | · | 0 | -3
COc1ccc(NC(=O)CSc2nc3sc(C)c(C)c3c(=O)n2Cc2ccco2)cc1 | 2 | 21853* | -11 | ? | 6
CCN(CC)C(=O)CSc1nnc([C@@H](NC(=O)OC(C)(C)C)C(C)C)o1 | 1 | 17771* | 14 | -3 | -3
CCOC(=O)C1CCN(C(=O)C(=O)c2cn(CC(=O)N3CCCCCC3)c3ccccc23)CC1 | 31* | 8139 | -40 | 44* | 17
COc1ccc(S(=O)(=O)Nc2ccc3c(c2)OCO3)cc1OC | 0 | 18331* | -1 | ? | -2
CCOC(=O)c1oc2ccccc2c1NC(=O)c1ccc(S(=O)(=O)N(C)C)cc1 | -7 | 20341* | -21 | 6 | 8
Cc1cccc(OC(C)c2ccnc3nc(/N=C/N(C)C)nn23)c1 (stereo not drawn) | 0 | 21315* | -5 | -3 | -4
Cc1occc1C(=O)NCCc1ccc(Cl)cc1 | -5 | 20471* | 3 | -2 | -2
Nc1[nH]c(C(=O)c2ccccc2)c(-c2cccnc2)c1C(=O)NCCc1ccc(Cl)cc1Cl | 7 | 6282 | · | 0 | -1
O=C(CSc1nc2cc3ccccc3cc2[nH]1)Nc1ccc(F)cc1 | -1 | 23788* | 6 | ? | 1
SMILES | Anthrax LF inh2 | Autofluor counter | MazEF act | BoNT-A LC inh2 | BoNT-F LC inh
O=c1c2cc(F)ccc2sn1-c1ccccc1 | 4 | 2963 | -10 | 35* | -4
COC(=O)c1ccc(CSc2nnc(SCc3ccc(C(=O)OC)o3)s2)o1 | -1 | 9631 | -2 | 1 | 5
Cc1ccc(CSc2nnc(-c3cccs3)n2C)cc1 | -1 | 13667 | 6 | 0 | -10
NC(=O)CSc1nnc(COc2ccccc2)n1C1CCCCC1 | 1 | 19126* | -1 | 2 | -1
CCOc1ccc(Nc2nc3c(C)cccc3cc2C#N)cc1 | -9 | 4651 | 19 | -2 | ?
CCOc1ccccc1OCCCC(=O)N1CCN(S(=O)(=O)c2ccccc2C#N)CC1 | -6 | 2810 | 1 | 1 | -3
CC(=O)c1cccc(N(CC(=O)Nc2ccc(F)cc2F)S(C)(=O)=O)c1 | -4 | 22378* | 5 | 1 | 1
CCOC(=O)c1cnc(-n2nc(C)cc2C)nc1N(CC)CC | -12 | 18780* | -1 | ? | 2
CC(C)NC(=O)N(C)C[C@@H]1Oc2cc(Br)ccc2S(=O)(=O)N([C@@H](C)CO)C[C@H]1C | 4 | 3172 | 4 | 0 | 0
Cc1ccc(S(=O)(=O)n2nc(-c3ccc(Cl)cc3)nc2NCc2ccco2)cc1 | -6 | 23333* | -6 | ? | -6
O=C(CCn1nnc2ccccc21)Nc1nnc(Cc2ccc(F)cc2)s1 | ? | 7478 | 21 | ? | -4
C=CCn1c(=O)[nH]c2cc(C(=O)N3CCN(c4ccc(C(C)=O)cc4)CC3)ccc2c1=O | 0 | 5776 | 2 | 0 | 0
CCOc1ccccc1NC(=O)Cn1c(=O)n(CCC(=O)NC2CCCC2)c(=O)c2ccccc21 | 4 | 2562 | · | 1 | 0
CC(C)NC(=O)NC(=O)COC(=O)CCOc1ccccc1 | 1 | 24104* | 4 | 0 | -1
CNc1ncnc2c1ncn2[C@H]1CN(CCN2CCOCC2)C[C@@H](CO)O1 | 4 | 3884 | · | 0 | -7
COc1ccc(-c2cc(C(=O)Nc3cccc(Cl)c3)no2)cc1 | -3 | 3096 | -16 | 2 | 2
Cc1ccccc1-c1nnn(CC(=O)NCc2ccc3c(c2)OCO3)n1 | 1 | 21659* | 5 | -2 | 0
COC(=O)C1CCN(C(=O)c2ccc(NC(C)=O)cc2)CC1 | -1 | 22006* | 11 | -3 | -4
CC(O)(CS(=O)(=O)c1ccc(Br)cc1)c1ccccc1 (stereo not drawn) | -8 | 3943 | 0 | 3 | -18
CCn1c(SCC(=O)c2ccc3c(c2)Cc2ccccc2-3)nnc1-c1ccc(N)cc1 | -10 | 23475* | 4 | -2 | 0
Cc1cc(C(=O)Nc2sc3c(c2C#N)CCC3)no1 | -1 | 22362* | -5 | 2 | 0
CN(C)NC(=S)Nc1cccc(Cl)c1 | -1 | ? | 9 | ? | ?
Cc1ccc(C)c(NC(=O)COC(=O)c2ccc3c(c2)OCCO3)c1 | -2 | 6254 | -7 | -1 | -19
COc1ccc(N(CC(=O)Nc2ccccc2C(=O)NCc2ccco2)S(C)(=O)=O)cc1 | -2 | 22786* | 2 | 0 | 1
C=CCn1c(CNC(=O)c2cccs2)nnc1SCC(=O)Nc1ccc(C(=O)O)cc1 | -5 | 19549* | 8 | ? | 0
COc1cccc(-c2nc(CS(=O)(=O)CC(=O)NCCCOC(C)C)c(C)o2)c1 | -4 | 21662* | 5 | ? | 1
O=c1c2ccccc2sn1-c1ccccc1 | 2 | 3386 | 5 | 70* | 0
Cc1ccccc1S(=O)(=O)NC(=O)C1(C)CCN1C(=O)c1cccc(F)c1 (stereo not drawn) | -2 | 4239 | · | 0 | -3
COc1ccccc1-n1c(SCC(N)=O)nnc1-c1ccccc1 | -3 | 3413 | 0 | -1 | -8
CC1CCN(C(=O)c2ccc(NS(C)(=O)=O)cc2)CC1 | 1 | 19949* | -9 | ? | 0
